# Reference: PubChem BioAssay (NCI)
# Compounds without any hit were thinned out: in the full panel of roughly 79,000, 15% have a hit. Values without a mark were called inactive. Activity calls are given as the source filed them. Rule as the data show it: active = growth inhibition above about 70%; inactive = the rest.
# Key:
# [1] = NCI Yeast Anticancer Drug Screen. Data for the rad50 strain (AID 155);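 also: 0% = growth of vehicle-only cultures of the same strain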; details: S. cerevisiae rad50 strain growth inhibition, stronger effect = higher value
# How it was run: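 Cells are treated with compound, grown, and their growth is then scored against vehicle-only cultures of the same repair-deficient yeast strain.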
# [2] = NCI Yeast Anticancer Drug Screen. Data for the mec2-1 strain (AID 157); details: S. cerevisiae mec2-1 strain, stronger effect = higher value
# How it was run: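 mec2-1 yeast strain, carrying an alteration in DNA damage repair or cell cycle control, was exposed to compounds; growth inhibition was measured relative to vehicle-treated controls.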
# [3] = NCI Yeast Anticancer Drug Screen. Data for the sgs1 mgt1 strain (AID 161);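 also: 0% = growth of cultures given vehicle only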; details: S. cerevisiae sgs1 mgt1 strain, stronger effect = higher value
# How it was run: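 Compounds are added to genetically altered yeast, and growth is compared with cultures given vehicle alone to give percent inhibition.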
# [4] = NCI Yeast Anticancer Drug Screen. Data for the cln2 rad14 strain (AID 165);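 also: 0% = growth equal to vehicle treated cultures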; details: S. cerevisiae cln2 rad14 strain, stronger effect = higher value
# How it was run: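 Yeast carrying cln2 and rad14 alterations (cell cycle control and DNA damage repair) were exposed to compounds. Growth inhibition was measured against vehicle-treated controls.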
# [5] = NCI Yeast Anticancer Drug Screen. Data for the bub3 strain (AID 167); details: S. cerevisiae bub3 mutant strain, stronger effect = higher value
# How it was run: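 Part of a panel of yeast mutants defective in DNA damage repair or cell cycle regulation. Each strain is grown with compound, and inhibition is calculated relative to solvent-treated cultures.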
# [6] = NCI Yeast Anticancer Drug Screen. Data for the mlh1 rad18 strain (AID 175); details: S. cerevisiae mlh1 rad18 strain growth inhibition, stronger effect = higher value
# How it was run: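 Growth inhibition of the yeast strain was measured after compound exposure and expressed relative to vehicle-treated controls. The strain carries defined defects in DNA damage repair.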
# [7] = at 5.0 µM (retest, dose inferred, filed as 0.5)
# [8] = at 50.0 µM (retest, dose inferred, filed as 5.0)
SMILES,"growth inhibition [1, 7]","growth inhibition [1, 8]",growth inhibition ([1]; at 50.0 µM),"growth inhibition [2, 7]","growth inhibition [2, 8]",growth inhibition ([2]; at 50.0 µM),"growth inhibition [3, 7]","growth inhibition [3, 8]",growth inhibition ([3]; at 50.0 µM),"growth inhibition [4, 7]","growth inhibition [4, 8]",growth inhibition ([4]; at 50.0 µM),"growth inhibition [5, 7]","growth inhibition [5, 8]",growth inhibition ([5]; at 50.0 µM),"growth inhibition [6, 7]","growth inhibition [6, 8]",growth inhibition ([6]; at 50.0 µM)
Cc1cccc(NC(=O)C(=O)C(C2OC(=O)c3ccccc32)[N+](=O)[O-])c1C (configuration not stated),8%,69%,85.4% (active),-24%,82% (active),86.8% (active),9%,75% (active),87.7% (active),27%,79% (active),90.4% (active),-13%,92% (active),88.3% (active),-21%,89% (active),83.3% (active)
O=C(NCCCl)N1CCC(CN=c2cc3n(-c4ccc(Cl)cc4)c4ccccc4nc-3cc2Nc2ccc(Cl)cc2)CC1,-33%,99% (active),98.6% (active),-5%,99% (active),98.5% (active),-22%,99% (active),98.7% (active),-56%,99% (active),98.3% (active),-11%,99% (active),98.4% (active),-34%,98% (active),99% (active)
C=CC1(C)CCC2C(=CCC3C2(C)CC(O)C(O)C3(C)COC2OC(CO)C(O)C(O)C2O)C1 (configuration not stated),1%,99% (active),93.1% (active),-1%,100% (active),94.1% (active),-1%,99% (active),94.1% (active),1%,99% (active),90.5% (active),0%,99% (active),93.6% (active),0%,82% (active),-41.4%
O=C1C(=O)c2ccccc2C=C1C1CCCCC1,13%,64%,85% (active),19%,72% (active),78.2% (active),14%,63%,91% (active),1%,43%,71.5% (active),6%,63%,64%,18%,80% (active),91% (active)
O=c1c2ccccc2[nH]c2c1[nH]c1ccccc12,10%,23%,37%,11%,25%,-11.7%,5%,24%,-1.65%,7%,11%,83.4% (active),7%,22%,-20.6%,12%,28%,19.9%
CCCCCCCCCCCCCCCC1=NCCN1C,14%,99% (active),99.1% (active),9%,100% (active),99.5% (active),29%,99% (active),54.9%,15%,98% (active),96.5% (active),48%,99% (active),99.3% (active),16%,99% (active),98.9% (active)
O=C(O)CC1c2ccc3ccccc3c2CCC1c1ccccc1 (configuration not stated),74% (active),99% (active),99.6% (active),44%,99% (active),99.6% (active),68%,99% (active),99.7% (active),34%,99% (active),99.5% (active),30%,99% (active),99.5% (active),78% (active),99% (active),99.5% (active)
O=C(O)/C=C/CCC1SCC2NC(=O)NC21 (configuration not stated),96% (active),96% (active),80.3% (active),98% (active),97% (active),84.2% (active),96% (active),96% (active),88.3% (active),94% (active),95% (active),84% (active),97% (active),97% (active),87.5% (active),96% (active),96% (active),83% (active)
CC(=O)O[C@H]1CC[C@]2(C)C34OC3C[C@]3(C)[C@@H](C(C)=O)CC[C@H]3[C@]43C=C[C@@]2(C1)C1C(=O)OC(=O)C13 (some centres not stated),10%,60%,88.2% (active),6%,45%,89.9% (active),5%,48%,75.9% (active),0%,34%,84.2% (active),2%,42%,92.4% (active),-2%,85% (active),93.2% (active)
CC(Br)Cc1ccc2c(c1)OCO2 (configuration not stated),3%,0%,1.15%,2%,-2%,44.5%,3%,-3%,19.8%,3%,-1%,-3.8%,-10%,-14%,-28.5%,-4%,1%,-12.4%
COc1ccc(N2CCN(CC(O)COc3cc4c(c5c3CCCC5)CCCC4)CC2)cc1 (configuration not stated),15%,98% (active),45.4%,17%,98% (active),99% (active),22%,97% (active),54.7%,6%,98% (active),84.2% (active),13%,97% (active),92% (active),9%,96% (active),77.6% (active)
CCn1c2ccccc2c2ccc(N=Nc3ccc(N(C)C)cc3)cc21,34%,92% (active),77% (active),19%,94% (active),78.5% (active),6%,92% (active),79.5% (active),15%,84% (active),85.7% (active),10%,92% (active),82.3% (active),18%,93% (active),83.4% (active)
CCC[CH2][Ge]([CH2]CCC)([CH2]CCC)[O]C(=O)C(OC(C)=O)c1ccccc1 (configuration not stated),95% (active),95% (active),78% (active),85% (active),85% (active),75.2% (active),98% (active),98% (active),86% (active),55%,55%,71% (active),62%,62%,85% (active),87% (active),87% (active),79.5% (active)
Cc1ccc2[nH]c3cc4ccncc4cc3c2c1,-127%,95% (active),48.5%,30%,95% (active),98.6% (active),-15%,94% (active),3.7%,35%,96% (active),96.7% (active),47%,96% (active),97.2% (active),40%,95% (active),49.9%
Fc1ccc(OCCC(Cn2ccnc2)c2ccc(Cl)cc2Cl)cc1 (configuration not stated),82% (active),99% (active),98.7% (active),56%,91% (active),99.8% (active),71% (active),96% (active),95.2% (active),61%,92% (active),94.7% (active),83% (active),94% (active),99.2% (active),55%,99% (active),95.1% (active)
Cc1cc(Cl)ccc1C(=O)c1ccc2ccccc2c1C(=O)O,8%,44%,84% (active),-15%,49%,82.5% (active),3%,54%,78% (active),-7%,65%,83.5% (active),-24%,87% (active),82.4% (active),-36%,52%,78.8% (active)
O=C(/C=C/c1ccc2c(c1)OCO2)c1ccc(O)cc1,-27%,-21%,61%,-13%,21%,44%,-27%,-31%,40.8%,-7%,-11%,65.2%,-32%,5%,61.5%,-33%,-17%,14.6%
OC1CCC(COC(c2ccccc2)(c2ccccc2)c2ccccc2)O1 (configuration not stated),-8%,98% (active),98.6% (active),5%,99% (active),98.5% (active),-19%,99% (active),98% (active),5%,98% (active),98.2% (active),4%,96% (active),99% (active),0%,99% (active),98.1% (active)
CC(C)OC(=O)c1ccccc1C(=C1C=C(Br)C(=O)C(Br)=C1)c1cc(Br)c(O)c(Br)c1,85% (active),95% (active),90.7% (active),88% (active),98% (active),91.9% (active),70% (active),95% (active),90.9% (active),96% (active),97% (active),88.2% (active),94% (active),97% (active),91% (active),96% (active),96% (active),90.5% (active)
